Several values for one entry are separate records, joined by “and”; a condition that tells them apart may be missing. Equal entries are not always repeated. About 2,000 (36%) of roughly 5,500 compounds were called active. Roughly 18% stayed inconclusive and do not appear here. Rule as the data show it: active = normalized growth mostly below about 0.91 (no sharp cut-off); inconclusive = no clear call, values can overlap the other calls; inactive = mostly above about 0.92. The list shows a part of the results.
Assay: chemical genetic growth profiling, strain panel (AID 1159580);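 also: tested at 20 µM; growth read once vehicle control cultures reached saturation at 30 °C; 1 = growth at the plate median or of vehicle wells; lower values mean less growth of the strain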
Details: S. cerevisiae deletion strains, growth OD

Measured: normalized growth

O=C(CCBr)N1CCN(C(=O)CCBr)CC1
inactive: locus YAL013W, strain DEP1, active compounds read low 1 | locus YAL021C, strain ccr4, active compounds read low 1.02 | locus YAL026C, strain drs2, active compounds read low 1.01 | locus YAL030W, strain snc1, active compounds read low 1.02 | locus YBL061C, strain skt5, active compounds read low 1.02 | locus YBR009C, strain hhf1, active compounds read low 1.02 | locus YBR021W, strain FUR4, active compounds read low 0.998 | locus YBR023C, strain chs3, active compounds read low 1.03 | locus YBR171W, strain sec66, active compounds read low 1.04 | locus YBR229C, strain ROT2, active compounds read low 1 | locus YBR231C, strain swc5, active compounds read low 1.02 | locus YBR279W, strain paf1, active compounds read low 1.02 | locus YCL011C, strain gbp2, active compounds read low 1.02 | locus YCL016C, strain dcc1, active compounds read low 1.02 | locus YCL029C, strain bik1, active compounds read low 1 | locus YCL061C, strain MRC1, active compounds read low 1.01 | locus YCL069W, strain vba3, active compounds read low 1.02 | locus YCR088W, strain abp1, active compounds read low 1.01 | locus YDL005C, strain med2, active compounds read low 1.02 | locus YDL035C, strain GPR1, active compounds read low 1.01 | locus YDL040C, strain nat1, active compounds read low 1.02 | locus YDL074C, strain BRE1, active compounds read low 1 | locus YDL101C, strain DUN1, active compounds read low 1.01 | locus YDL134C, strain PPH21, active compounds read low 1.01 | locus YDL185W, strain tfp1, active compounds read low 0.988 | locus YDL192W, strain arf1, active compounds read low 1.01 | locus YDR001C, strain nth1, active compounds read low 1.01 | locus YDR069C, strain doa4, active compounds read low 1.02 | locus YDR101C, strain arx1, active compounds read low 1.01 | locus YDR137W, strain rgp1, active compounds read low 1.05 | locus YDR159W, strain sac3, active compounds read low 1.01 | locus YDR162C, strain NBP2, active compounds read low 1.01 | locus YDR195W, strain ref2 1.02 | locus YDR297W, strain sur2, active compounds read low 1.02 | locus YDR318W, strain mcm21, active compounds read low 0.996 | locus YDR334W, strain swr1, active compounds read low 1.02 | locus YDR335W, strain msn5, active compounds read low 1.02 | locus YDR388W, active compounds read low 0.995 | locus YDR392W, strain spt3, active compounds read low 1.03 | locus YDR502C, strain sam2, active compounds read low 0.998 | locus YEL003W, strain gim4, active compounds read low 1.02 | locus YEL037C, strain rad23, active compounds read low 1.01 | locus YEL061C, strain CIN8 (second series), active compounds read low 1.02 | locus YEL061C, strain CIN8, active compounds read low 1 | locus YER015W, strain faa2, active compounds read low 1.02 | locus YER016W, strain bim1, active compounds read low 1.02 | locus YER110C, active compounds read low 0.993 | locus YER111C, strain swi4, active compounds read low 1.02 | locus YER155C, strain BEM2 (second series), active compounds read low 1.02 | locus YER155C, strain BEM2, active compounds read low 1.01 | locus YER167W, strain BCK2, active compounds read low 1.01 | locus YFR010W, strain ubp6, active compounds read low 1.01 | locus YGL078C, strain dbp3, active compounds read low 0.995 | locus YGL086W, strain mad1, active compounds read low 0.991 | locus YGL167C, strain pmr1, active compounds read low 1.02 | locus YGL173C, strain kem1, active compounds read low 1.02 | locus YGL227W, strain vid30, active compounds read low 1.02 | locus YGL240W, strain doc1, active compounds read low 1.02 | locus YGL248W, strain PDE1, active compounds read low 1 | locus YGL253W, strain hxk2, active compounds read low 1 | locus YGR135W, strain pre9, active compounds read low 0.99 | locus YGR229C, strain SMI1, active compounds read low 0.99 | locus YGR252W, strain gcn5, active compounds read low 0.934 | locus YHR013C, strain ard1, active compounds read low 1.04 | locus YHR027C, strain rpn1, active compounds read low 1.01 | locus YHR030C, strain SLT2, active compounds read low 1.01 and 1 | locus YHR079C, strain IRE1 (second series), active compounds read low 0.995 | locus YHR079C, strain IRE1, active compounds read low 0.997 | locus YHR094C, strain hxt1, active compounds read low 0.996 | locus YHR129C, strain ARP1, active compounds read low 1.01 | locus YHR142W, strain chs7, active compounds read low 1.02 | locus YHR200W, strain rpn10, active compounds read low 0.994 | locus YIL066C, strain RNR3, active compounds read low 1.02 | locus YIL073C, strain SPO22, active compounds read low 1.04 | locus YIL125W, strain kgd1, active compounds read low 0.987 | locus YIR030C, strain dcg1, active compounds read low 1 | locus YJL092W, strain hpr5, active compounds read low 1.01 | locus YJL095W, strain BCK1 (second series), active compounds read low 1.01 | locus YJL095W, strain BCK1, active compounds read low 1.01 and 0.998 | locus YJL115W, strain asf1, active compounds read low 1 | locus YJL129C, strain trk1, active compounds read low 1.02 | locus YJL134W, strain LCB3, active compounds read low 1.01 | locus YJL154C, strain vps35, active compounds read low 1.02 | locus YJL164C, strain tpk1, active compounds read low 1.02 | locus YJL166W, strain qcr8, active compounds read low 1.02 | locus YJL168C, strain set2, active compounds read low 0.998 | locus YJL187C, strain SWE1 (second series), active compounds read low 1.02 | locus YJL187C, strain SWE1, active compounds read low 1.02 | locus YJR043C, strain POL32, active compounds read low 1.01

Reference: PubChem BioAssay AID1159580 (chemical genetic matrix, 2015)
